Assay results reported in PubChem BioAssay AID1159580 (chemical genetic matrix, 2015).
“And” between values parts separate entries of the source, which are not always exact repeats. Identical values can stand only once. About 2,000 (36%) of roughly 5,500 compounds were called active. Inconclusive results (about 18%) are left out. Cut-off read from the data, not from the text of the source: active = normalized growth mostly below about 0.91 (no sharp cut-off); inconclusive = no clear call, values can overlap the other calls; inactive = mostly above about 0.92. The list shows a part of the results.

Test: chemical genetic growth profiling, strain panel (AID 1159580);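 note: tested at 20 µM; growth read once vehicle control cultures reached saturation at 30 °C; 1 = growth at the plate median or of vehicle wells; lower values mean less growth of the strain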
Settings: S. cerevisiae deletion strains, growth OD

Measured: normalized growth

CC(=O)O[C@H]1C[C@@H](OC(C)=O)C(C)(C)C2C[C@@H](OC(C)=O)[C@]3(C)C(CC[C@@]4(C)[C@H](c5ccoc5)OC(=O)[C@H]5O[C@]543)[C@]21C (some centres not stated)
inactive: locus YAL021C, strain ccr4, stronger effect = lower value 0.993 | locus YAL026C, strain drs2, stronger effect = lower value 0.984 | locus YAL030W, strain snc1, stronger effect = lower value 0.993 | locus YBL061C, strain skt5, stronger effect = lower value 0.993 | locus YBR009C, strain hhf1, stronger effect = lower value 1.02 | locus YBR021W, strain FUR4, stronger effect = lower value 0.969 | locus YBR023C, strain chs3, stronger effect = lower value 0.996 | locus YBR171W, strain sec66, stronger effect = lower value 0.991 | locus YBR229C, strain ROT2, stronger effect = lower value 0.992 | locus YBR231C, strain swc5, stronger effect = lower value 1.01 | locus YBR279W, strain paf1, stronger effect = lower value 1 | locus YCL011C, strain gbp2, stronger effect = lower value 1 | locus YCL016C, strain dcc1, stronger effect = lower value 0.992 | locus YCL029C, strain bik1, stronger effect = lower value 1.01 | locus YCL061C, strain MRC1, stronger effect = lower value 1 | locus YCL069W, strain vba3, stronger effect = lower value 0.999 | locus YCR088W, strain abp1, stronger effect = lower value 1 | locus YDL005C, strain med2, stronger effect = lower value 0.993 | locus YDL035C, strain GPR1, stronger effect = lower value 1.02 | locus YDL040C, strain nat1, stronger effect = lower value 0.999 | locus YDL074C, strain BRE1, stronger effect = lower value 1.01 | locus YDL101C, strain DUN1, stronger effect = lower value 0.991 | locus YDL134C, strain PPH21, stronger effect = lower value 0.994 | locus YDL185W, strain tfp1, stronger effect = lower value 1 | locus YDL192W, strain arf1, stronger effect = lower value 1.01 | locus YDR001C, strain nth1, stronger effect = lower value 0.976 | locus YDR069C, strain doa4, stronger effect = lower value 0.975 | locus YDR101C, strain arx1, stronger effect = lower value 1.02 | locus YDR137W, strain rgp1, stronger effect = lower value 0.963 | locus YDR159W, strain sac3, stronger effect = lower value 0.96 | locus YDR162C, strain NBP2, stronger effect = lower value 1.02 | locus YDR195W, strain ref2 0.954 | locus YDR297W, strain sur2, stronger effect = lower value 0.998 | locus YDR318W, strain mcm21, stronger effect = lower value 1.01 | locus YDR334W, strain swr1, stronger effect = lower value 0.971 | locus YDR335W, strain msn5, stronger effect = lower value 0.993 | locus YDR388W, stronger effect = lower value 0.999 | locus YDR392W, strain spt3, stronger effect = lower value 0.989 | locus YDR502C, strain sam2, stronger effect = lower value 0.998 | locus YEL003W, strain gim4, stronger effect = lower value 0.988 | locus YEL037C, strain rad23, stronger effect = lower value 0.994 | locus YEL061C, strain CIN8 (second series), stronger effect = lower value 0.991 | locus YEL061C, strain CIN8, stronger effect = lower value 1.02 | locus YER015W, strain faa2, stronger effect = lower value 1 | locus YER016W, strain bim1, stronger effect = lower value 0.993 | locus YER110C, stronger effect = lower value 1 | locus YER111C, strain swi4, stronger effect = lower value 0.988 | locus YER155C, strain BEM2 (second series), stronger effect = lower value 0.996 | locus YER155C, strain BEM2, stronger effect = lower value 1 | locus YER167W, strain BCK2, stronger effect = lower value 0.998 | locus YFR010W, strain ubp6, stronger effect = lower value 0.973 | locus YGL078C, strain dbp3, stronger effect = lower value 0.997 | locus YGL086W, strain mad1, stronger effect = lower value 1.02 | locus YGL167C, strain pmr1, stronger effect = lower value 0.987 | locus YGL173C, strain kem1, stronger effect = lower value 0.999 | locus YGL227W, strain vid30, stronger effect = lower value 1.01 | locus YGL240W, strain doc1, stronger effect = lower value 0.999 | locus YGL248W, strain PDE1, stronger effect = lower value 0.99 | locus YGL253W, strain hxk2, stronger effect = lower value 0.995 | locus YGR078C, strain PAC10, stronger effect = lower value 0.991 | locus YGR135W, strain pre9, stronger effect = lower value 0.979 | locus YGR252W, strain gcn5, stronger effect = lower value 0.966 | locus YHR013C, strain ard1, stronger effect = lower value 0.987 | locus YHR027C, strain rpn1, stronger effect = lower value 0.968 | locus YHR030C, strain SLT2, stronger effect = lower value 0.978 | locus YHR079C, strain IRE1 (second series), stronger effect = lower value 0.989 | locus YHR079C, strain IRE1, stronger effect = lower value 0.984 | locus YHR094C, strain hxt1, stronger effect = lower value 1.01 | locus YHR129C, strain ARP1, stronger effect = lower value 1.02 | locus YHR142W, strain chs7, stronger effect = lower value 1 | locus YHR200W, strain rpn10, stronger effect = lower value 0.995 | locus YIL066C, strain RNR3, stronger effect = lower value 1.01 | locus YIL073C, strain SPO22, stronger effect = lower value 0.989 | locus YIL125W, strain kgd1, stronger effect = lower value 0.996 | locus YIR030C, strain dcg1, stronger effect = lower value 1 | locus YJL092W, strain hpr5, stronger effect = lower value 1.01 | locus YJL095W, strain BCK1 (second series), stronger effect = lower value 0.995 | locus YJL095W, strain BCK1, stronger effect = lower value 1.02 and 0.984 | locus YJL115W, strain asf1, stronger effect = lower value 0.974 | locus YJL129C, strain trk1, stronger effect = lower value 0.979 | locus YJL134W, strain LCB3, stronger effect = lower value 1.02 | locus YJL154C, strain vps35, stronger effect = lower value 0.98 | locus YJL164C, strain tpk1, stronger effect = lower value 0.997 | locus YJL166W, strain qcr8, stronger effect = lower value 1.03 | locus YJL168C, strain set2, stronger effect = lower value 0.999 | locus YJL187C, strain SWE1 (second series), stronger effect = lower value 0.989 | locus YJL187C, strain SWE1, stronger effect = lower value 0.999 | locus YJR043C, strain POL32, stronger effect = lower value 1.02 | locus YJR066W, strain TOR1, stronger effect = lower value 0.932 | locus YKL009W, strain mrt4, stronger effect = lower value 1 | locus YKL068W, stronger effect = lower value 1.01 | locus YKL160W, strain elf1, stronger effect = lower value 1 | locus YKL190W, strain CNB1, stronger effect = lower value 1.01 | locus YKR001C, strain vps1, stronger effect = lower value 1 | locus YKR026C, strain gcn3, stronger effect = lower value 0.995 | locus YKR091W, strain srl3, stronger effect = lower value 0.989 | locus YLL001W, strain dnm1, stronger effect = lower value 0.988 | locus YLL026W, stronger effect = lower value 0.997 | locus YLL041C, strain sdh2, stronger effect = lower value 0.987 | locus YLR027C, strain aat2, stronger effect = lower value 1.01 | locus YLR039C, strain RIC1, stronger effect = lower value 0.981 | locus YLR058C, strain SHM2, stronger effect = lower value 1.01 | locus YLR102C, strain apc9, stronger effect = lower value 0.999 | locus YLR113W, strain HOG1, stronger effect = lower value 1.03 | locus YLR221C, strain rsa3, stronger effect = lower value 0.995 | locus YLR258W, strain gsy2, stronger effect = lower value 0.998 | locus YLR262C, strain YPT6 (second series), stronger effect = lower value 0.969 | locus YLR262C, strain YPT6, stronger effect = lower value 0.974 | locus YLR268W, strain sec22, stronger effect = lower value 1 | locus YLR320W, strain mms22, stronger effect = lower value 1.02 | locus YLR330W, strain CHS5, stronger effect = lower value 1.01 | locus YLR342W, strain FKS1, stronger effect = lower value 1 | locus YLR357W, strain rsc2, stronger effect = lower value 0.997 | locus YLR370C, strain arc18, stronger effect = lower value 0.995 | locus YLR371W, strain rom2, stronger effect = lower value 1 | locus YLR384C, strain iki3, stronger effect = lower value 1.01 | locus YLR418C, strain cdc73, stronger effect = lower value 0.996 | locus YML016C, strain PPZ1, stronger effect = lower value 1.01 | locus YML032C, strain rad52, stronger effect = lower value 1 | locus YML120C, strain ndi1, stronger effect = lower value 0.995 | locus YML124C, strain tub3, stronger effect = lower value 1 | locus YMR058W, strain fet3, stronger effect = lower value 0.985 | locus YMR078C, strain ctf18, stronger effect = lower value 0.989 | locus YMR125W, strain sto1, stronger effect = lower value 0.983 | locus YMR129W, stronger effect = lower value 0.994 | locus YMR205C, strain PFK2, stronger effect = lower value 0.988 | locus YMR223W, strain ubp8, stronger effect = lower value 0.996 | locus YMR231W, strain pep5, stronger effect = lower value 0.981 | locus YMR307W, strain GAS1, stronger effect = lower value 0.895 | locus YNL067W, strain RPL9B, stronger effect = lower value 1.01 | locus YNL071W, strain lat1, stronger effect = lower value 0.992 | locus YNL128W, strain TEP1, stronger effect = lower value 1.02 | locus YNL153C, strain GIM3, stronger effect = lower value 1.02 | locus YNL183C, strain NPR1, stronger effect = lower value 0.93 | locus YNL209W, strain ssb2, stronger effect = lower value 0.995 | locus YNL233W, strain BNI4, stronger effect = lower value 0.974 | locus YNL248C, strain rpa49, stronger effect = lower value 0.971 | locus YNL250W, strain rad50, stronger effect = lower value 0.98 | locus YNL271C, strain bni1, stronger effect = lower value 1 | locus YNL298W, strain CLA4, stronger effect = lower value 1.01 | locus YNL307C, strain MCK1, stronger effect = lower value 0.986 | locus YNL322C, strain KRE1 (second series), stronger effect = lower value 0.999 | locus YNR049C, strain mso1, stronger effect = lower value 0.991 | locus YNR052C, strain pop2, stronger effect = lower value 0.996 | locus YOL012C, strain htz1 1 | locus YOL147C, strain pex11, stronger effect = lower value 0.999 | locus YOR001W, strain rrp6, stronger effect = lower value 0.979 | locus YOR061W, strain CKA2, stronger effect = lower value 0.997 | locus YOR069W, strain VPS5, stronger effect = lower value 0.991 | locus YOR070C, strain gyp1, stronger effect = lower value 0.986 | locus YOR080W, strain dia2, stronger effect = lower value 0.997 | locus YOR083W, strain WHI5, stronger effect = lower value 1 | locus YOR106W, strain vam3, stronger effect = lower value 0.983 | locus YOR136W, strain idh2, stronger effect = lower value 0.996 | locus YOR144C, strain elg1, stronger effect = lower value 1 | locus YOR184W, strain ser1, stronger effect = lower value 1 | locus YOR231W, strain MKK1, stronger effect = lower value 0.987 | locus YOR265W, strain rbl2, stronger effect = lower value 0.989 | locus YOR270C, strain vph1, stronger effect = lower value 0.858 | locus YOR290C, strain snf2, stronger effect = lower value 0.994 | locus YOR316C, strain cot1, stronger effect = lower value 0.999 | locus YPL051W, strain arl3, stronger effect = lower value 1 | locus YPL055C, strain LGE1, stronger effect = lower value 1.02 | locus YPL078C, strain atp4, stronger effect = lower value 1.01 | locus YPL106C, strain sse1, stronger effect = lower value 1.05 | locus YPL240C, strain hsp82, stronger effect = lower value 0.994 | locus YPL256C, strain CLN2, stronger effect = lower value 0.989 | locus YPR119W, strain clb2, stronger effect = lower value 1.01 | locus YPR141C, strain kar3, stronger effect = lower value 0.996 | locus YPR163C, strain tif3, stronger effect = lower value 1 | locus YPR167C, strain met16, stronger effect = lower value 1 | strain wtn01, stronger effect = lower value 1
